Data on 28 compounds can be found in PubChem BioAssay AID1851 (National Center for Advancing Translational Sciences (NCATS), 2009).

Among all 16,000 compounds or so, about 4,000 (25%) were called active. Roughly 26% stayed inconclusive and do not appear here. These entries were drawn from the full list. A number with no mark means an inactive call. Calls follow the shape of the dose curve; as a rule, active = well fitted curve in the direction sought with a large enough effect; inconclusive = small, poorly fitted or top-dose-only effect, or effect the other way; inactive = no such curve, though single readings can be large or run the other way.
% is scaled to controls: 0 for no effect and ±100 for the full control effect.

Chain of Cytochrome P450 2C9 (Homo sapiens) (P11712 whole entry, looked up): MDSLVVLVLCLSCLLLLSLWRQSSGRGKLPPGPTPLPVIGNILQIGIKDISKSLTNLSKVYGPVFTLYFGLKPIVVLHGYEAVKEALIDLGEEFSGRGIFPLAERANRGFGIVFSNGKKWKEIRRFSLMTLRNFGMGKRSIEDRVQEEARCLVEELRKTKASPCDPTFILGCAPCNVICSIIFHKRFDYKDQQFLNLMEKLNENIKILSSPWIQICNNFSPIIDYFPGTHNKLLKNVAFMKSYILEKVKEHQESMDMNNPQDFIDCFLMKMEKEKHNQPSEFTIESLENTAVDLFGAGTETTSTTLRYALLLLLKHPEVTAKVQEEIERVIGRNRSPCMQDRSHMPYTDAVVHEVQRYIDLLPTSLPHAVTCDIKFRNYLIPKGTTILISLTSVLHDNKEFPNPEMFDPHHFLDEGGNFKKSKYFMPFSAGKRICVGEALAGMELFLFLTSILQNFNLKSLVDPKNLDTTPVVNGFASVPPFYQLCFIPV

The test addresses Cytochrome P450 2C9 (Homo sapiens) (UniProt P11712). As to the kind of experiment: Cytochrome panel assay with activity outcomes. Conditions: recombinant CYP, pro-luciferin dealkylation, luminescence, p450-cyp2c9; series mostly up to 57.1 µM.
For `NC1=C2NC=N[C@@H]2N(C/C=C\c2ccccc2)C=N1`, the activity, negative = inhibition was 1.29% [at 11.4 µM].
As usually defined, the AC50 is the concentration giving half of the maximal activity seen. Turning to `Cc1ccc(-n2c(O)cnc2Nc2nc(C)cc(C)n2)cc1`, the AC50 result is “inactive”.
`CC(C)(C)N1C(=O)[C@H]2[C@H]3[C@H](O)[C@H](O)C/C(=N/NC(=O)OCc4ccccc4)[C@H]3CC[C@@H]2C1=O`: the activity, negative = inhibition was 16% [at 11.4 µM].
`N#Cc1c(N2CCCCC2)nc(N)c2c(N)nc3c(c12)CC(c1ccccc1)O3` (stereo not drawn): the AC50 was 4.47 µM (active).
As to `C[C@@H](C(=O)NCc1nc2ccccc2[nH]1)[C@@H]1C[C@@]1(C)[C@@H](NC(=O)OCc1ccccc1)c1ccccc1`, the AC50 is 10 µM (active).
The same measure, in the same setting: in the case of `CCCc1c(OCCCOc2ccc(OCC(=O)O)cc2)ccc(CC=O)c1O` it was “inactive”; in that of `CCOC(=O)C1CCN(C(=O)c2ccccc2NC(C)=O)CC1`, “inactive”.
As to `CSc1nsc(SC)c1NC(=O)OCc1ccccc1`, the AC50 was 10 µM (active).
Consider `CN(C)c1ncc2nc(-c3ccc(F)cc3)c(=O)n(CCc3ccccc3)c2n1`, for which the AC50 entry is “inactive”.
As to `N#Cc1ccccc1-c1ccc2ncnc(N3CCNCC3)c2c1`, the activity, negative = inhibition was 26.5% [at 2.29 µM].
`Cc1ccc(S(=O)(=O)NC(CC(C)C)C(=O)Oc2ccc3c4c(c(=O)oc3c2)CCC4)cc1` (stereo not drawn): the AC50 result was “inactive”.
On the same count and under the same terms, in the case of `CCOC(=O)C1=C(C)NC(=O)NC1c1ccoc1` (stereo not drawn) it was 12.6 µM (active).
For the compound `COc1ccc(C(Cl)=C(c2ccc(OC)cc2)c2ccc(OC)cc2)cc1`, the activity, negative = inhibition was 12.9% [at 25.6 µM].
With `COc1ccc(Oc2ncc3nc(-c4cccs4)c(=O)n(-c4ccccc4)c3n2)cc1`, the AC50 result was “inactive”.
On to `COc1cc(NC(=O)c2ccccc2)c(OC)cc1NC(=O)CN1CCN(c2ccccn2)CC1`, for which the AC50 was 3.16 µM (active).
Regarding `Cn1cccc1C(=O)N1CCC2(CC1)CCN(c1ccncc1)CC2`, the AC50 entry was “inactive”.
Regarding `CN(C)CCOC(=O)COc1ccc(Cl)cc1`, the AC50 result is “inactive”.
Consider `CCCCOC(=O)C1=C(C)Nc2ncnn2C1c1cc(OC)ccc1OC` (stereo not drawn), for which the AC50 is 7.94 µM (active).
As to `O=C(Nc1nnc(C2CC2)s1)c1cc(S(=O)(=O)N2CCN(c3ccccc3)CC2)ccc1Cl`, the AC50 is 7.08 µM (active).
With `CN(Cc1ccco1)c1nc(-c2cccnc2)nc2ccccc12`, the activity, negative = inhibition was -8.92% [at 2.29 µM].
`N[C@H](C(=O)O)[C@H](O)C(=O)O`: the AC50 result was “inactive”.
`CC(=O)Nc1ccc(OC[C@@H](O)CNC(C)C)cc1`: the AC50 entry is “inactive”.
Take `Cc1c(C(=O)NN2CCN(C)CC2)cccc1[N+](=O)[O-]`: the AC50 result was “inactive”.
For `CN(C)Cc1ccccc1-c1cc(NCc2cccs2)ncn1`, the activity, negative = inhibition is 12.8% [at 2.29 µM].
As for `Cc1ccc2nc(N3CCN(S(=O)(=O)c4ccc5c(c4)OCCO5)CC3)c(C#N)cc2c1`, the AC50 was 2.82 µM (active).
With `CC(=O)N1CCC2(CC1)CCN(C(=O)Nc1cccc(F)c1)CC2`, the AC50 entry is “inactive”.
Regarding `COc1ccc(CCNC[C@H](O)c2ccc(O)cc2)cc1OC`, the AC50 result was “inactive”.
As for `CCCCCc1nc2c(C#N)c(-c3ccc(Cl)cc3)ccn2n1`, the AC50 was 3.55 µM (active).
